According to PubChem BioAssay (Tox21):
Values joined by “and” are separate entries in the source; they are usually repeats but may differ in a detail not shown here. Equal values may be shown once. Results filed as inconclusive are left out. Where a structure was tested more than once in an assay, its records may differ in their call. Active and inactive are the calls of the source. Unless noted, the call rests on the fitted dose curve; in most records, active means well fitted curve in the direction sought with a large enough effect in the repeat runs; inconclusive means weak or mixed curves; inactive means no such curve, though single readings can be large; an effect the other way counts as inactive or inconclusive.

Tests used:
[1] = qHTS assay to identify small molecule antagonists of the glucocorticoid receptor (GR) signaling pathway - cell viability counter screen (AID 720693); further: nearly all actives have a fitted effect of over 55% in size; further: potency means the concentration at half of the fitted maximal effect
[2] = qHTS assay for identifying genotoxic compounds that show differential cytotoxicity against isogenic chicken DT40 cell lines with known DNA damage response pathways - wild type cell line (AID 743012); further: nearly all actives have a fitted effect of over 60% in size; further: potency means the concentration at half of the fitted maximal effect
Outline: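 Wild-type DT40 cells (300/well) exposed to compounds for 40 hours at 37 C/5% CO2. Viability read by CellTiter-Glo luminescence after 30 min at room temperature.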

[3] = qHTS assay for identifying genotoxic compounds that show differential cytotoxicity against isogenic chicken DT40 cell lines with known DNA damage response pathways - Rev3 mutant cell line (AID 743014); further: nearly all actives have a fitted effect of over 55% in size; further: potency means the concentration at half of the fitted maximal effect
[4] = qHTS assay for identifying genotoxic compounds that show differential cytotoxicity against isogenic chicken DT40 cell lines with known DNA damage response pathways - Rad54/Ku70 mutant cell line (AID 743015); further: nearly all actives have a fitted effect of over 60% in size; further: potency means the concentration at half of the fitted maximal effect
[5] = qHTS assay to identify small molecule antagonists of the androgen receptor (AR) signaling pathway - cell viability counter screen (AID 743033; further: nearly all actives have a fitted effect of over 45% in size; further: potency means the concentration at half of the fitted maximal effect)
[6] = qHTS assay to identify small molecule antagonists of the androgen receptor (AR) signaling pathway using the MDA cell line - cell viability counter screen (AID 743041; further: nearly all actives have a fitted effect of over 45% in size; further: potency means the concentration at half of the fitted maximal effect)
Outline: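 MDA-kb2 AR-luc cells (MMTV-luciferase, AR/GR responsive) treated with compounds plus R1881 agonist for 16 h at 37C. CellTiter-Fluor added at 15.5 h; fluorescence read after 30 min in the same wells.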

[7] = biological target: Androgen receptor (Homo sapiens) (UniProt P10275); experiment: qHTS assay to identify small molecule antagonists of the androgen receptor (AR) signaling pathway (AID 743035; active means well fitted inhibition curve with a large enough effect in the signal ratio in the repeat runs, not every such curve was filed as active; the % refers to the signal ratio; further: potency means the concentration at half of the fitted maximal effect)
Outline: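 HEK293 cells stably carrying UAS-beta-lactamase reporter, 2,000/well, given compounds plus R1881 agonist and incubated 16 h at 37C. LiveBLAzer B/G FRET substrate then added for 2 h at room temperature before fluorescence reading.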

[8] = biological target: Androgen receptor (Homo sapiens) (UniProt P10275); experiment: qHTS assay to identify small molecule agonists of the androgen receptor (AR) signaling pathway (AID 743036; active means well fitted activation curve with a large enough effect in the signal ratio in the repeat runs, with a control signal flat, not every such curve was filed as active; the % refers to the signal ratio)
Outline: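 Agonist activity was scored by beta-lactamase reporter fluorescence in stably transfected HEK293 cells exposed to compounds for 16 h at 37C and 5% CO2. Substrate loading took 2 h at room temperature.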

[9] = biological target: Androgen receptor (Homo sapiens) (UniProt P10275); experiment: qHTS assay to identify small molecule agonists of the androgen receptor (AR) signaling pathway using the MDA cell line (AID 743040; further: potency means the concentration at half of the fitted maximal effect; on all read-outs here: nearly all actives have a fitted effect of over 20% in size); settings: MDA-kb2 AR-luc cells, MMTV luciferase, 16 h; for activity change: stronger effect = higher value
Outline: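 MDA-kb2 breast carcinoma cells carrying MMTV-luciferase (responsive to AR and GR), plated 5 h then treated 16 h with compounds at 37C, 0% CO2. Read-out was ONE-Glo luminescence after 30 min at room temperature.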

[10] = biological target: Androgen receptor (Homo sapiens) (UniProt P10275); experiment: qHTS assay to identify small molecule antagonists of the androgen receptor (AR) signaling pathway using the MDA cell line (AID 743042; further: nearly all actives have a fitted effect of over 55% in size; further: potency means the concentration at half of the fitted maximal effect)
Outline: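 MDA-kb2 breast carcinoma cells carrying MMTV-luciferase (AR/GR responsive) were co-treated with compounds and the agonist R1881 for 16 h at 37C. Inhibition read as ONE-Glo luminescence; CellTiter-Fluor fluorescence measured in parallel for cytotoxicity.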
On the % scale 0 is the no-effect control and ±100 the full control effect.

Androgen receptor (Homo sapiens), sequence (P10275 whole entry, looked up): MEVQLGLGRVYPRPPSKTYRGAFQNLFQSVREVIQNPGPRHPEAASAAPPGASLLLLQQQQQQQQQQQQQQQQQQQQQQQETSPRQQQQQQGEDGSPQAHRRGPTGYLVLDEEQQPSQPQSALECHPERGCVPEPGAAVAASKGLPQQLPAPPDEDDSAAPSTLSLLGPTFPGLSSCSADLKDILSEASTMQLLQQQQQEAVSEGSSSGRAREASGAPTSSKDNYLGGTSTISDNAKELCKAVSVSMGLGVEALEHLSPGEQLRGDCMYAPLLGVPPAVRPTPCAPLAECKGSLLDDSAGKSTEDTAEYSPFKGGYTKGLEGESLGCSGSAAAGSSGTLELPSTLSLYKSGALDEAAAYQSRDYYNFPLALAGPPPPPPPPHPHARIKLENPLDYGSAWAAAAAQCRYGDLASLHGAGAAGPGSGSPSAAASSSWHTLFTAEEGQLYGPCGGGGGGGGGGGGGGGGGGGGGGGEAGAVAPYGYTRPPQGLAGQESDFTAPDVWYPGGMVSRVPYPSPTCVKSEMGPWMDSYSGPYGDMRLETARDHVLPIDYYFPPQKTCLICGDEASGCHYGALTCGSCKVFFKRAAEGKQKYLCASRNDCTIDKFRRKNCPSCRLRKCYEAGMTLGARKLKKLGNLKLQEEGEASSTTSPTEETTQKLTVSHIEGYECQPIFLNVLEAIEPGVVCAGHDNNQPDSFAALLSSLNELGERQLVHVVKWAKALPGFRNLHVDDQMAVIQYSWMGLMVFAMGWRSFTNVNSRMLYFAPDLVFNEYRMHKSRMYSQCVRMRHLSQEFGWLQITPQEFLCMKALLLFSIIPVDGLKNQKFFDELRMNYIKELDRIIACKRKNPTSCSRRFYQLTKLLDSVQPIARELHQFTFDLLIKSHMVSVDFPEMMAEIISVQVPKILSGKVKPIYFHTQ

Clc1ccccc1-c1nnc(-c2ccccc2Cl)nn1
inactive: Potency [1] | Potency [2] | Potency [3] | Potency [4] | Potency [5] | Potency [6]

c1ccc(C2CO2)cc1 (stereo not given)
inactive: Potency [1] | Potency [2] | Potency [3] | Potency [4] | Potency [5] | Potency [6]

O=C1CCCO1
inactive: Potency [1] | Potency [2] | Potency [3] | Potency [4] | Potency [5] | Potency [7] | Potency [8] | activity change ([9]; at 70.3 µM (top of the series)) -2.47% and -0.181% | Potency [6] | Potency [10]

CCC/C=N/O
inactive: Potency [1] | Potency [2] | Potency [3] | Potency [4] | Potency [5] | Potency [6]

Cc1ccc(N=CN(C)C=Nc2ccc(C)cc2C)c(C)c1
inactive: Potency [1] | Potency [5] | Potency [6]
inactive and 30.6 µM (active): Potency [2] | Potency [4]
inactive and 38.5 µM (active): Potency [3]

Clc1cccc(Cl)c1
inactive: Potency [1] | Potency [2] | Potency [3] | Potency [4] | Potency [5] | Potency [6]

CCC1(c2ccc(N)cc2)CCC(=O)NC1=O (stereo not given)
inactive: Potency [1] | Potency [2] | Potency [3] | Potency [4] | Potency [5] | Potency [7] | Potency [8] | activity change ([9]; at 70.3 µM (top of the series)) -1.61% and 2% | Potency [6] | Potency [10]

CN(C)P(=O)(N(C)C)N(C)C
inactive: Potency [1] | Potency [2] | Potency [3] | Potency [4] | Potency [5] | Potency [6]

Cn1c(-c2ccccc2)cc(-c2ccccc2)[n+]1C
inactive: Potency [1]
active: Potency [2] 12.2 µM and 1.37 µM | Potency [3] 2.73 µM and 864 nM | Potency [4] 4.32 µM and 2.43 µM

N#Cc1c(Cl)c(Cl)c(Cl)c(C#N)c1Cl
active: Potency [1] 21.5 µM and 21.9 µM | Potency [2] 268 nM and 122 nM | Potency [3] 213 nM and 172 nM | Potency [4] 268 nM and 154 nM | Potency [5] 2.41 µM and 1.55 µM | Potency [6] 4.76 µM and 6.11 µM

CC(C)(O)C#N
inactive: Potency [1] | Potency [2] | Potency [3] | Potency [4] | Potency [5] | Potency [6]

[CH3][Sn]([Cl])([Cl])[Cl]
inactive: Potency [1] | Potency [2] | Potency [3] | Potency [4] | Potency [5] | Potency [6]

O=NN(c1ccccc1)c1ccccc1
inactive: Potency [1] | Potency [2] | Potency [3] | Potency [4] | Potency [5] | Potency [6]

Cc1cc(Cl)ccc1N=CN(C)C
inactive: Potency [1] | Potency [2] | Potency [3] | Potency [4] | Potency [5] | Potency [6]

CCOP(=S)(OCC)SCn1c(=O)oc2cc(Cl)ccc21
active: Potency [2] 27.3 µM | Potency [3] 32.9 µM and 27.3 µM | Potency [4] 46.4 µM and 30.6 µM
inactive: Potency [1] | Potency [5] | Potency [6]

Clc1cccc(C(Cl)(Cl)Cl)n1
inactive: Potency [1] | Potency [2] | Potency [3] | Potency [4] | Potency [5] | Potency [7] | Potency [8] | activity change ([9]; at 70.3 µM (top of the series)) 0.42% and 1.19% | Potency [6] | Potency [10]

CC(C)Nc1nc(Cl)nc(NC(C)C)n1
inactive: Potency [1] | Potency [2] | Potency [3] | Potency [4] | Potency [5] | Potency [6]

COc1ccc(C=O)cc1OC
inactive: Potency [1] | Potency [2] | Potency [3] | Potency [4] | Potency [5] | Potency [6]

N#Cc1nn(-c2c(Cl)cc(C(F)(F)F)cc2Cl)c(N)c1S(=O)C(F)(F)F (stereo not given)
inactive: Potency [1] | Potency [8] | activity change ([9]; at 70.3 µM (top of the series)) -9.74% | activity change ([9]; at 95 µM (top of the series)) -12%
active: Potency [2] 8.41 µM and 2.75 µM | Potency [3] 10.6 µM and 3.88 µM | Potency [4] 9.44 µM and 1.94 µM | Potency [5] 15.6 µM | Potency [7] 23.9 µM | Potency [10] 17.3 µM

C=C(C)C#N
inactive: Potency [1] | Potency [2] | Potency [3] | Potency [4] | Potency [5] | Potency [6]

CS(=O)(=O)NC(=O)c1cc(Oc2ccc(C(F)(F)F)cc2Cl)ccc1[N+](=O)[O-]
inactive: Potency [1] | Potency [2] | Potency [3] | Potency [4] | Potency [5] | Potency [6]

C[C@]12CCC(=O)C=C1CC[C@@H]1[C@@H]2CC[C@@]2(C)[C@H]1CC[C@]2(C)O
active: Potency [1] 15.5 µM | Potency [2] 29.8 µM and 26.6 µM and 21.7 µM | Potency [3] 26.6 µM and 29.8 µM and 26 µM | Potency [4] 29.8 µM and 26.6 µM and 26.7 µM
inactive: Potency [5] | Potency [6]

O=[N+]([O-])/N=C1\NCCN1Cc1ccc(Cl)nc1
inactive: Potency [1] | Potency [2] | Potency [5] | Potency [7] | Potency [8] | activity change ([9]; at 70.3 µM (top of the series)) 0.161% and 4.01% and 0.695% | Potency [6] | Potency [10]
inactive and 8.41 µM (active): Potency [3]
inactive and 5.31 µM (active): Potency [4]

Oc1ccc(Cl)cc1Cl
inactive: Potency [1] | Potency [2] | Potency [3] | Potency [4] | Potency [5] | Potency [6]

Nc1ccc([N+](=O)[O-])cc1N
active: Potency [2] 27.3 µM | Potency [4] 13.7 µM and 19.3 µM
43.2 µM (active) and inactive: Potency [3]
inactive: Potency [1] | Potency [5]

CC1(C)C(C(=O)OC(C#N)c2cccc(Oc3ccccc3)c2)C1(C)C (stereo not given)
inactive and 48.5 µM (active): Potency [2]
inactive and 54.4 µM (active): Potency [4]
inactive: Potency [1] | Potency [3] | Potency [5] | Potency [6]

CN(C)c1nc(=O)n(C2CCCCC2)c(=O)n1C
inactive: Potency [1] | Potency [2] | Potency [3] | Potency [4] | Potency [5] | Potency [6]

CC1(C)Cc2cccc(O)c2O1
inactive: Potency [1] | Potency [2] | Potency [3] | Potency [4] | Potency [5] | Potency [6]

CCOP(=O)(OCC)OCC
inactive: Potency [1] | Potency [2] | Potency [3] | Potency [4] | Potency [5] | Potency [6]

CNC(=O)Oc1cccc2c1OC(C)(C)C2
inactive: Potency [1] | Potency [2] | Potency [4] | Potency [5] | Potency [8] | activity change ([9]; at 70.3 µM (top of the series)) 1.41% | activity change ([9]; at 95 µM (top of the series)) 1.74% | Potency [6] | Potency [10]
inactive and 24.3 µM (active): Potency [3]

O=NN1CCOCC1
inactive: Potency [1] | Potency [2] | Potency [3] | Potency [4] | Potency [5] | Potency [6]

COP(=O)(NC(C)=O)SC (stereo not given)
inactive and 27.3 µM (active): Potency [3]
inactive and 30.6 µM (active): Potency [4]
inactive: Potency [1] | Potency [5] | Potency [6]
inactive and 68.6 µM (active): Potency [2]

CNC(=S)S
inactive: Potency [1] | Potency [2] | Potency [3] | Potency [4] | Potency [5] | Potency [6]

[Cl-].[Cl-].[Cl-].[Fe+3]
inactive: Potency [1] | Potency [2] | Potency [3] | Potency [4] | Potency [5] | Potency [6]

S=c1[nH]c2ccccc2[nH]1
active: Potency [9] 3.86 µM
inactive: Potency [1] | Potency [2] | Potency [3] | Potency [4] | Potency [5] | Potency [7] | Potency [8] | activity change ([9]; at 70.3 µM (top of the series)) -1.99% | Potency [6] | Potency [10]

O=[N+]([O-])c1ccc(Cl)c([N+](=O)[O-])c1
inactive: activity change ([9]; at 70.3 µM (top of the series)) -11.5% | activity change ([9]; at 95 µM (top of the series)) -10.5%
active: Potency [1] 19.8 µM | Potency [2] 2.77 µM and 1.72 µM | Potency [3] 1.75 µM and 2.17 µM | Potency [4] 1.24 µM and 1.93 µM | Potency [5] 11.1 µM and 17.4 µM | Potency [7] 9.92 µM and 19.5 µM | Potency [6] 15.6 µM and 13.7 µM | Potency [10] 8.77 µM and 8.63 µM

N#Cc1cccnc1
inactive: Potency [1] | Potency [2] | Potency [3] | Potency [4] | Potency [5] | Potency [6]

COP(=S)(OC)Oc1ccc(Sc2ccc(OP(=S)(OC)OC)cc2)cc1
active: Potency [2] 29.8 µM and 68.6 µM | Potency [7] 54.9 µM | Potency [10] 61.1 µM
inactive: Potency [1] | Potency [8] | activity change ([9]; at 70.3 µM (top of the series)) -9.3% and -9.83% | Potency [6]

CC(C)(c1ccccc1)c1ccc(O)cc1
active: Potency [3] 60.6 µM and 17.2 µM | Potency [4] 13.7 µM | Potency [5] 38.6 µM and 49 µM
inactive: Potency [1] | Potency [6]

CC(C)Nc1ccc(Nc2ccccc2)cc1
inactive: Potency [1]
active: Potency [2] 5.96 µM and 17.2 µM and 12.2 µM | Potency [3] 10.6 µM and 12.1 µM and 13.7 µM | Potency [5] 21.8 µM and 49 µM | Potency [6] 68.3 µM and 61.1 µM

COc1ccc(O)c(C(C)(C)C)c1
inactive: Potency [1] | Potency [3] | Potency [4] | Potency [5] | Potency [6]

CC1=C(C(=O)Nc2ccccc2)SCCO1
inactive: Potency [1] | Potency [5] | Potency [8] | activity change ([9]; at 70.3 µM (top of the series)) 4% | activity change ([9]; at 95 µM (top of the series)) 0.0315% | Potency [6] | Potency [10]
active: Potency [3] 24.7 µM and 12.2 µM | Potency [4] 62.1 µM and 19.3 µM

CCN(CC)C(=O)C(C)Oc1cccc2ccccc12 (stereo not given)
inactive: Potency [1] | Potency [6]
active: Potency [2] 10.9 µM | Potency [3] 54.9 µM and 17.2 µM

COP(=S)(OC)SCn1nnc2ccccc2c1=O
inactive: Potency [1] | Potency [5] | Potency [7] | Potency [8] | activity change ([9]; at 70.3 µM (top of the series)) -2.47% and -4.42% | Potency [6]
active: Potency [2] 43.3 µM | Potency [3] 60 µM and 61.1 µM
